# HT1080NT lethal: kills 2HG-producing HT-1080-NT fibrosarcoma cells; HT-1080-NT fibrosarcoma viability, CellTiter-Glo ATP luminescence, 48 h; Potency, µM (highest dose often 46.1 µM), without a hit: at the top dose activity, negative = less viability, actives largely listed as cytotoxic; hit rate 1.6% among 360,000; AID 686970;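 further: NT is the 2HG producing partner of a matched IDH1 knockdown line; potency means the concentration at half of the fitted maximal effect; 0% = DMSO-treated cells and -100% = media-only wells without cells; nearly all actives have a fitted effect of over 55% in size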
#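 A 48-hour cytotoxicity screen used HT-1080-NT cells plated 2 hours before compound delivery. ATP-based CellTiter-Glo luminescence measured viability, normalized to DMSO and no-cell controls.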
# IL1B secr inh: inhibitors of inflammasome signaling (IL-1 beta secretion); hit rate 4.7% among 360,000; THP-1 LPS/ATP IL-1B secretion, AlphaLISA, 16 h; stronger effect = lower value; activity change, % at 57.5 µM; in the data active means activity change below about -50%; inconclusive means mostly about -30% to -49%
#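 Secreted IL-1B measured by AlphaLISA bead assay after 16 h compound exposure of THP-1 cells; compounds (final up to 57.5 uM) added 1 h before LPS (250 ng/mL) and ATP (1.25 mM) stimulation; lower signal means less secretion.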
# ALOX12 inh: inhibitors of human 12S-lipoxygenase ALOX12. P18054. purified 12hLO, xylenol orange hydroperoxide absorbance. Potency, µM (titrated, usually from 108 µM), for the others: at the top dose activity change, negative = inhibition, usual class: inhibitors. hit rate 1.1% among 580,000. AID 1671190; further: potency means the concentration at half of the fitted maximal effect
# Target sequence (P18054 whole entry, looked up): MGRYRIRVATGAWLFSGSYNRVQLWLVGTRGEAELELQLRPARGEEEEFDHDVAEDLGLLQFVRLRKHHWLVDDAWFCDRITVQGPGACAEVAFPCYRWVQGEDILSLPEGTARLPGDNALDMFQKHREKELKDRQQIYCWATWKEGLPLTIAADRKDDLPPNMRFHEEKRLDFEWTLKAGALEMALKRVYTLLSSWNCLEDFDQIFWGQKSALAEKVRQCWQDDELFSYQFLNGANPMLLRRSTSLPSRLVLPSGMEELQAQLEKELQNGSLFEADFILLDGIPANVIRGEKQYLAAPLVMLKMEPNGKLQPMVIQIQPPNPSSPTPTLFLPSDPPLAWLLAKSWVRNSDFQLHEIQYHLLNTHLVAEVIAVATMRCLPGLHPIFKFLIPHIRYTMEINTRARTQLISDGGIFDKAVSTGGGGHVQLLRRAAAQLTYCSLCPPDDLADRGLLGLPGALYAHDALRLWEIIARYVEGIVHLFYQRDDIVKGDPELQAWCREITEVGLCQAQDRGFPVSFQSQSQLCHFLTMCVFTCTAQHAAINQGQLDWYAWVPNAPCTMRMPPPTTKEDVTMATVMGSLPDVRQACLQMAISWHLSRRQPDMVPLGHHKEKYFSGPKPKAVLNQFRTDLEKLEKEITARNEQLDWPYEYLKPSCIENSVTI
#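 Hydroperoxide product was detected by ferrous iron/xylenol orange as the 573 to 405 nm absorbance ratio. Arachidonic acid at 40 uM (final) was turned over for 30 min at room temperature by 150 nM human 12hLO, pH 7.0 Hepes buffer, after 15 min compound preincubation.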
# TDP1 cell noCPT: qHTS for Inhibitors of human tyrosyl-DNA phosphodiesterase 1 (TDP1): qHTS in cells in absence of CPT; DT40 Tdp1-/- hTDP1 cells, no CPT, ATP luminescence, 48 h; Potency, µM (highest dose often 46.2 µM), for the others: at the highest dose activity change, negative = growth inhibition, usual class: inhibitors; hit rate 15% among 420,000; AID 686978, 2013; further: potency means the concentration at half of the fitted maximal effect; nearly all actives have a fitted effect of over 55% in size
#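 Luminescent ATP content (CellTiter-Glo) served as the growth readout. Knockout chicken DT40 cells expressing human TDP1 were exposed to compounds without camptothecin for a minimum 48 hr at 37 °C.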
# TDP1 cell CPT: growth inhibition of DT40 Tdp1-/-;hTDP1 cells with camptothecin (screen for TDP1 inhibitors). chicken DT40 Tdp1-/-;hTDP1 cells + 20 nM CPT, ATP luminescence, 48 h. Potency, µM (titrated, usually from 46.2 µM), for inactives: at the top dose activity change, negative = growth inhibition, actives largely listed as inhibitors. hit rate 12% among 420,000; further: potency means the concentration at half of the fitted maximal effect; nearly all actives have a fitted effect of over 55% in size
#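 Cell growth measured by CellTiter-Glo luminescence after a minimum 48 h, 37 C compound exposure with 20 nM CPT in Tdp1-knockout DT40 cells stably expressing hTDP1, seeded 400/well; qHTS titration format.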
# HT1080 IDH1KD tx: HT-1080 IDH1 knockdown cell toxicity (counter line) | HT-1080 IDH1 knockdown viability, ATP luminescence, 48 h | Potency, µM (doses to about 46.1 µM), inactives show at the highest dose activity, negative = toxicity, actives largely listed as cytotoxic | hit rate 2% among 360,000 | AID 686971;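 further: potency means the concentration at half of the fitted maximal effect; 0% = DMSO wells and -100% = cell-free medium wells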
#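 % activity derives from luminescence (CellTiter-Glo), normalised to DMSO and no-cell wells. HT-1080-IDH1KD cells, 750/well, had 48 h compound exposure at 37 °C.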
# An asterisk follows results filed as active; ? = inconclusive; . = no result shown; ! = not active in a repeat; [ ] = another dose, or the depositor's remark. This excerpt belongs to a sample that is enriched for hits. Unless noted, the call rests on the fitted dose curve; in most records, active means well fitted curve in the direction sought with a large enough effect; inconclusive means small, poorly fitted or top-dose-only effect, or another doubt; inactive means no such curve, though single readings can be large; an effect the other way counts as inactive or inconclusive. Unless noted, on the % scale 0 is the no-effect control and ±100 the full control effect.
SMILES,HT1080NT lethal,IL1B secr inh,ALOX12 inh,TDP1 cell noCPT,TDP1 cell CPT,HT1080 IDH1KD tx
COc1cccc(C(=O)N2CCC(N3C[C@H](O)C[C@H]3C(=O)N3CC=C(c4ccccc4)CC3)CC2)c1,.,.,44.9%,.,.,.
CCCN1CCC(=O)N([C@H](COc2ccccc2)CC(C)C)CC1,-5.1%,-9.5,-15.7%,?,?,0.7%
CCN(CC)Cc1c(O)c(Cl)cc2c(C)c(C)c(=O)oc12,2.1%,11.3,-28.2%,3.0%,-12.6%,0.6%
CC(C)[C@H](NC(=O)c1ccccc1)C(=O)OCc1nnc(-c2ccccc2)o1,14.6%,34.0,-6.8%,23.1µM*,?,27.2%
Cn1c(=O)c2c(nc(NCc3ccco3)n2C)n(C)c1=O,7.9%,18.9,-12.7%,-42.2%,-21.2%,-6.5%
Oc1oc(-c2ccccc2)nc1C=Nc1cccc2ccccc12,?,13.0,-1.7%,15.8µM*,?,-16.5%
COc1cc(/C=C/c2nc(C#N)c(NCc3ccc(F)cc3)o2)cc(OC)c1OC,.,.,-9.5%,.,.,.
Cc1ccc(CNC(=O)CCc2c(C)nc3c(c(C)nn3-c3ccc(C)cc3)c2C)cc1,2.8%,7.4,14.1%,12.4%,-11.6%,-0.5%
CCNC(=O)C1CCN(S(=O)(=O)c2ccc(F)cc2)CC1,8.2%,2.1,0.0%,18.4µM*,?,5.5%
N#Cc1cccc(-c2nccc(-n3ccnc3)n2)c1,.,.,25.1µM*,?,?,.
O=C(NCc1ccccc1)c1nc(-c2c(F)cccc2F)oc1-c1ccccc1,-17.4%,4.8,-4.9%,18.4µM*,?,-15.1%
O=C(CCCN1C(=O)S/C(=C\c2ccccc2)C1=O)NNC(=O)c1ccccc1O,?,28.8,17.8%,9.2µM*,11.6µM*,-2.1%
Cc1cc(C)c(C(=O)CSc2nc3ccccc3c(=O)[nH]2)cc1C,-16.3%,31.7,0.0%,?,-19.0%,-3.9%
O=C(Cn1cnc2c(nnn2-c2ccc(F)cc2)c1=O)NCc1ccco1,-27.7%,18.3,-6.2%,-2.8%,?,6.0%
COc1ccccc1N(C)c1cc2c(c3c1ccn3C)C1CCC2O1 (stereo not drawn),23.1µM*,0.0,-28.6%,?,23.1µM*,?
CCOC(CNC(=O)c1cccn2c(=O)c3cc(Cl)ccc3nc12)OCC,18.1%,-6.4,7.2%,13µM*,11.6µM*,-1.1%
CCOc1ccc(CN(C)CC(O)COC(c2ccc(OC)cc2)c2ccc(OC)cc2)cc1 (stereo not drawn),16.4µM*,-58.7*,?,18.4µM*,?,?
CCOC(=O)c1ccc(Nc2nc(-c3cc4cc(Br)ccc4oc3=O)cs2)cc1,.,.,-23.0%,.,.,.
COC(=O)C1=C(C)N=C2SC=C(CC(=O)NCC3CCCO3)N2C1c1cc(OC)ccc1OC (stereo not drawn),.,.,12.2%,.,.,.
Cc1ccc(C)c(OC2=NS(=O)(=O)c3ccccc32)c1,14.1%,3.0,?,20.6µM*,18.4µM*,8.8%
CC1=NN(C(=O)c2csc(C(C)C)c2)C(O)(C(F)(F)F)C1 (stereo not drawn),0.5%,11.6,6.6%,1.03µM*,0.731µM*,3.5%
CCCCC(CC)COC(=O)c1ccccc1C(=O)O (stereo not drawn),.,.,-3.5%[57.4 µM],-15.2%[92.5 µM],-1.8%[92.5 µM],.
CCc1c(C)nc2ncnn2c1N1CCC(C(=O)N2CCN(c3ccc(F)cc3)CC2)CC1,-1.6%,-12.7,-21.3%,14.6µM*,16.4µM*,11.0%
c1ccc(-c2ccc3c(c2)NCCN3)cc1,-4.0%,-75.1*,?,?,?,-18.5%
O=C(NCCCNc1ccc(C(F)(F)F)cc1[N+](=O)[O-])c1ccc(Cl)cc1,?,-17.3,7.7%,-22.3%,?,?
SMILES,HT1080NT lethal,IL1B secr inh,ALOX12 inh,TDP1 cell noCPT,TDP1 cell CPT,HT1080 IDH1KD tx
Cc1c(Cl)cccc1-n1ncc(C(=O)N2CCc3ccccc3C2)c1C1CCN(C(=O)OC(C)(C)C)CC1,.,.,8.3%,20.6µM*,?,.
COc1ccc(-c2noc(C(=O)O)c2[C@@H](C)NC(=O)Nc2ccccc2)cc1,.,.,9.8%[176 µM],.,.,.
COc1ccc(NC(=O)CN2C(=O)COc3ccc(S(=O)(=O)N4CCOCC4)cc32)cc1Cl,-0.7%,?,-1.3%,18.4µM*!,?,0.0%
CN(CC(=O)NC(N)=O)C(c1ccccc1)c1ccccc1,.,.,-7.0%,.,.,.
O=C(Nc1ccc(OC(F)(F)F)cc1)C(=O)c1c[nH]c2ccccc12,.,.,-3.8%,.,.,.
O=C(O)C1CNCCN(CCOCc2ccccc2)C1 (stereo not drawn),.,.,48.6%,.,.,.
COc1ccccc1CCNCc1ccc(OC)c(OCc2ccccc2)c1,?,-99.1*,?,13µM*,-92.0%,?
CCOC(=O)c1ccc(Nc2nnc(C(C)(C)C)c(=O)[nH]2)cc1,-23.9%,-91.0*,0.3%,23.1µM*,?,?
COc1cc(S(=O)(=O)NCc2ccncc2)ccc1Br,?,-11.2,-29.7%,9.2µM*,8.2µM*,-15.6%
COCCn1c(C)cc(C(=O)CSc2nnc(Nc3ccccc3)s2)c1C,.,.,13.7%,.,.,.
O=C(NCc1ccccn1)c1cc(S(=O)(=O)N2CCN(c3ccccc3)CC2)ccc1Cl,3.5%,18.4,-17.4%,18.4µM*,10.3µM*,1.1%
O=C(NCCCN1CCOCC1)c1csc(Nc2cccc3ccccc23)n1,.,.,22.6%,.,.,.
N#CC(C(=O)OC1CCCCC1)c1nc2ccccc2nc1N1CCCCC1 (stereo not drawn),.,.,-5.4%,.,.,.
COCC(=O)Nc1cccc(NC(=O)CC2CCCC2)c1,.,.,3.3%,.,.,.
O=C(NCc1ccncc1)c1ccc(Oc2ccccc2)cc1,-21.1%,-65.9*,-26.8%,18.4µM*,14.6µM*,-26.8%
Cc1cc(Cl)c(OCCCN(C)C)c(Br)c1,-1.5%,-6.1,-20.6%,-24.0%,-1.3%,-13.9%
CN1Cc2c(N3CCOCC3)nc3sc(C(=O)c4ccccc4)c(N)c3c2CC1(C)C,-13.6%,-10.0,0.0%,?,16.4µM*,-10.0%
O=C(NCc1ccc(F)cc1)C1CCN(S(=O)(=O)c2ccc(N3CCCC3=O)cc2)CC1,6.7%,8.6,-2.7%,16.4µM*,?,2.9%
c1cnc(N2CC[C@H](c3nnc(-c4ccncc4)o3)C2)nc1,.,.,48.1%[176 µM],.,.,.
O=C(N/N=C/C=C/c1ccccc1)c1cc(C2CC2)[nH]n1,-1.9%,-54.1*,283.8%,-19.8%,6.6%,-0.3%
O=C(Cc1cccs1)Nc1ccc(-c2nc3cc(Cl)ccc3o2)cc1,.,.,5.7%,.,.,.
Cc1ccc(S(=O)(=O)N2CCN(c3ccc([N+](=O)[O-])c(Sc4nncn4C)c3)CC2)cc1,-1.9%,-8.7,-15.4%,?,?,-7.6%
O=C1NCCC[C@@H]1NC(=O)[C@@H]1CN(C(=O)c2cccs2)CCN1C(=O)c1ccccc1,.,.,2.8%,.,.,.

# Screening results: PubChem BioAssay, National Center for Advancing Translational Sciences (NCATS)
